HIF-2a block – HIF-2a inhibition; 786-0 RCC cells HIF-2a reporter, luciferase luminescence, overnight; AID 624352; inhibition, % at 18.8 µM; actives 0.72% (n = 360,000);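 active means inhibition of the luminescence signal of 40% or more relative to plate controls, in a single-dose primary screen at 18.75 µM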
LGR2 antag – inhibitors of bursicon-induced Drosophila LGR2 receptor cAMP signaling | HEK293 LGR2, CRE-luciferase, bursicon-stimulated, 4 h | inhibition, % at 9.99 µM | actives 0.35% (n = 380,000);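 active means drop in luminescence signal, shown as inhibition above about 50% in the replicate tests, limit read from the data, passing the limit was not always enough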;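 further: agonist challenge used bursicon conditioned medium at about half maximal strength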
CF NFkB inh – blocks PAF-induced NF-kB reporter in cystic fibrosis cells; inhibition, % at 5 µM; actives 0.86% (n = 360,000); KKLEB NF-kB-GFP reporter, GFP fluorescence overnight; AID 588850;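 active means at least 50% inhibition at 5 µM, scaled per plate between neutral and stimulator controls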;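 further: PAF is a Pseudomonas aeruginosa culture filtrate used as stimulus; plate controls were PAF-stimulated DMSO wells for no effect and unstimulated DMSO wells for full effect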
TWEAK-Fn14 inh – blocks TWEAK-Fn14 interaction in a reporter cell assay. TWEAK-stimulated Fn14 reporter cells, luciferase luminescence, 8 h. inhibition, % at 10 µM. actives 2% (n = 360,000). AID 1159606; in the data active means inhibition above about 50%
KKLEB tox – CF airway cell cytotoxicity counter-screen. KKLEB CF airway cells viability, ATPlite luminescence, overnight; active compounds read low; cells stimulated with P. aeruginosa culture filtrate. activity change (cytotoxicity), % at 5 µM. actives 0.36% (n = 360,000). AID 602141;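 active means corrected activity change at or below -50% at 5 µM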
hiPSC survival – increases survival of single human iPS cells; hiPSC single-cell survival, ATPlite luminescence; 100% = ROCK inhibitor wells, 0% = DMSO; survival enhancement, % at 20 µM; actives 0.044% (n = 360,000); in the data active means survival enhancement above about 18%;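 further: cells exposed to compounds for 16 hours before the ATP read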
Numbers without * were called inactive. Only some compounds are listed: those with a hit (about 2.3% of all), similar ones and a draw of the others.

Screening N#C[C@H]1[C@H](c2ccc(C#Cc3ccccc3F)cc2)[C@H](CO)N1C(=O)C1CC1 returned LGR2 antag 61.9*.
For COc1ccc(-c2csc(N3CCN(c4cc(C)nc5ccccc45)CC3)n2)cc1OC the results were HIF-2a block 4.7, CF NFkB inh 24.0, TWEAK-Fn14 inh 52.0*, KKLEB tox -16.8 and hiPSC survival -0.1.
For O=C(c1ccncc1)N1CCN(c2cc(-c3ccccc3)nc3cc(-c4cccc(Cl)c4)nn23)CC1 the results were HIF-2a block -26.2, LGR2 antag -12.0, CF NFkB inh 3.6, TWEAK-Fn14 inh 69.7*, KKLEB tox -6.6 and hiPSC survival 0.4.
`O=C(Nc1ccc(Cc2nc3ccccc3s2)cc1)c1ccncc1` gave HIF-2a block -18.4, LGR2 antag 7.2, CF NFkB inh 5.9, TWEAK-Fn14 inh 59.4*, KKLEB tox -7.5 and hiPSC survival -0.5.
O=C(N[C@@H]1CC[C@@H](CCNC(=O)c2ccccc2F)O[C@H]1CO)c1ccc2c(c1)OCO2 was read as LGR2 antag -13.2.
Screening O=C(Nc1ccccn1)c1ccc(-c2ccccc2)cc1 returned HIF-2a block 11.4, LGR2 antag 70.3*, CF NFkB inh -14.6, TWEAK-Fn14 inh 89.3*, KKLEB tox -54.6* and hiPSC survival -0.7.
For Cc1ccc(NC(=O)CSc2nnc(-c3cccnc3)s2)cc1 the results were HIF-2a block 13.3, LGR2 antag 3.2, CF NFkB inh -15.8, TWEAK-Fn14 inh 3.1, KKLEB tox -2.0 and hiPSC survival 0.0.
Screening C[C@H](CO)N1C[C@H](C)[C@@H](CN(C)C(=O)c2cnccn2)Oc2cc(C3=CCCC3)ccc2S1(=O)=O returned LGR2 antag -15.8.
`Cc1ccc(S(=O)(=O)c2cc3ccccc3oc2=Nc2ccc3c(c2)OCO3)cc1` gave HIF-2a block 0.5, CF NFkB inh 16.1, TWEAK-Fn14 inh -28.9, KKLEB tox -46.3 and hiPSC survival 0.3.
COc1cccc(Nc2nc(NCC3CCCO3)c3ccccc3n2)c1 (stereo not drawn) was read as HIF-2a block -2.5, CF NFkB inh -12.2, TWEAK-Fn14 inh 88.5*, KKLEB tox -17.1 and hiPSC survival -1.0.
`CC1(C)OC2CC3C4CC=C5CC(O)CCC5(C)C4CCC3(C)C2(C(=O)CO)O1` (stereo not drawn) gave HIF-2a block -8.3, LGR2 antag 11.5, CF NFkB inh 6.1, TWEAK-Fn14 inh -16.9, KKLEB tox 7.6 and hiPSC survival -1.5.
O=C(Nc1cccc(Cl)c1)c1cccc(Oc2ccc([N+](=O)[O-])cc2Cl)c1 was read as HIF-2a block -40.1, LGR2 antag -9.7, CF NFkB inh 22.7, TWEAK-Fn14 inh 82.1*, KKLEB tox -1.5 and hiPSC survival -0.2.
Screening COCOc1cc(O)c(C(=O)/C=C/c2ccccc2)c(OCOC)c1 returned HIF-2a block 37.1, LGR2 antag 30.0, CF NFkB inh 40.0, TWEAK-Fn14 inh 70.5*, KKLEB tox -3.4 and hiPSC survival -3.3.
O=[N+]([O-])c1cccc(-c2nc(-c3cccs3)c(-c3cccs3)[nH]2)c1 was read as HIF-2a block -2.9, CF NFkB inh 9.1, TWEAK-Fn14 inh 57.9*, KKLEB tox -8.7 and hiPSC survival 2.7.
For Cc1cnc(NC(=O)c2sc3ccccc3c2Cl)s1 the results were HIF-2a block 12.1, LGR2 antag inconclusive, CF NFkB inh -26.7, TWEAK-Fn14 inh 85.1*, KKLEB tox -53.5* and hiPSC survival -6.9.
O=C1C=C(O)c2c(O)cc(O)c(O)c2C1=O was read as HIF-2a block 10.1, LGR2 antag -12.4, CF NFkB inh 17.8, TWEAK-Fn14 inh 69.8*, KKLEB tox -23.4 and hiPSC survival -2.0.
Screening COCCn1c(C)cc(C2=NNC(=Nc3ccccc3)SC2)c1C returned HIF-2a block -97.8, CF NFkB inh -4.2, TWEAK-Fn14 inh 76.4*, KKLEB tox 2.4 and hiPSC survival -6.3.
`COc1ccc(OC)c(NC(=O)Nc2ccc(O)c3ccccc23)c1` gave HIF-2a block 10.3, CF NFkB inh -3.5, TWEAK-Fn14 inh 89.7*, KKLEB tox 4.4 and hiPSC survival 0.8.
For CO[C@@H]1CN(C)C(=O)c2cc(NC(=O)C3CCC3)ccc2OC[C@H](C)N(CC2CCCCC2)C[C@H]1C the results were LGR2 antag -4.2.
`CC1C=NC(S(=O)(=O)N2CC[C@@H]3[C@H](CO)N(C)c4ccc(-c5ccc(F)cc5)cc4[C@@H]32)=N1` (stereo partly drawn) gave LGR2 antag 2.9.
For Cc1ccc(/C=C2/C(=O)ON=C2c2ccccc2)o1 the results were HIF-2a block 68.4*, LGR2 antag 12.7, CF NFkB inh 11.3, TWEAK-Fn14 inh 15.0, KKLEB tox -1.8 and hiPSC survival -0.8.
COc1ccc(C2c3sc(=O)[nH]c3SC3C4CCC(C4)C23)cc1 (stereo not drawn) was read as HIF-2a block 11.3, CF NFkB inh 12.6, TWEAK-Fn14 inh 64.5*, KKLEB tox -6.6 and hiPSC survival 0.9.
C[C@H](CO)N1C[C@H](C)[C@H](CN(C)C(=O)Nc2ccc(F)cc2)OCCCC[C@H](C)Oc2ccc(NC(=O)Nc3ccc(F)cc3)cc2C1=O was read as LGR2 antag 52.8*.
For O=C(O/N=C\c1ccc(N2CCCCC2)c([N+](=O)[O-])c1)c1c(F)cccc1F the results were HIF-2a block -43.3, CF NFkB inh 14.1, TWEAK-Fn14 inh 78.0*, KKLEB tox -4.0 and hiPSC survival 0.4.
Screening O=S(=O)(Nc1nc2ccccc2nc1Nc1cccc(S(=O)(=O)N2CCCCC2)c1)c1ccccc1 returned HIF-2a block 22.6, LGR2 antag 45.8, CF NFkB inh 64.7*, TWEAK-Fn14 inh 76.8*, KKLEB tox -61.3* and hiPSC survival 3.6.
Screening CO[C@@H]1CN(C)C(=O)c2ccc(NC(=O)C3CCCC3)cc2OC[C@H](C)N(CC2CC2)C[C@@H]1C returned LGR2 antag -3.7.
`c1ccc(-c2csc3ncnc(NCC4COc5ccccc5O4)c23)cc1` (stereo not drawn) gave HIF-2a block 7.3, LGR2 antag 16.1, CF NFkB inh 28.5, TWEAK-Fn14 inh 90.8*, KKLEB tox -15.7 and hiPSC survival -0.8.
